Results taken from ChEMBL document CHEMBL3988442, “University of Dundee, Small-Polar-MMV Screening Library” (2021).

What was measured:
[1] = biological target: T1, Aspartate--tRNA(Asp/Asn) ligase (Mycobacterium tuberculosis (strain ATCC 25618 / H37Rv)) (UniProt P9WFW3); assay: Assay for Asp RNA synthetase-1 from Mycobacterium tuberculosis; assay type: functional; design: scale not given: direction of the effect not stated beside the values; conditions: 30 µM; note: in the data most compounds retested in dose-response had high values
T1 sequence (whole entry): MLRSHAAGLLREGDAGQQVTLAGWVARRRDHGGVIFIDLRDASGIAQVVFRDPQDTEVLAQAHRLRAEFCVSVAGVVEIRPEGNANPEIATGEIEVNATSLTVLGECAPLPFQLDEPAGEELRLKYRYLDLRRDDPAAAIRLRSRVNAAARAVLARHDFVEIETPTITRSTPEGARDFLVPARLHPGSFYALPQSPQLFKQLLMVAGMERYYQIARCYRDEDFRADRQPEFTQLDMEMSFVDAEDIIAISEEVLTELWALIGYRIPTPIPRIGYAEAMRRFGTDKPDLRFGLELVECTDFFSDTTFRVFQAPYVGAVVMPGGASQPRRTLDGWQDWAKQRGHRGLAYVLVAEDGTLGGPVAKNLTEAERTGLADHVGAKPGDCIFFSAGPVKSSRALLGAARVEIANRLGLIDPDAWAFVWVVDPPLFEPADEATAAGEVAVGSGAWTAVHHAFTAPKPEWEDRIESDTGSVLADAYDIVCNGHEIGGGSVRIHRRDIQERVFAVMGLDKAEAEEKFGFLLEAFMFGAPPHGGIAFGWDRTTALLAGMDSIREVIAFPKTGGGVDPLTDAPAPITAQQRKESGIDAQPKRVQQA

[2] = biological target: Shiga toxin 2 (Escherichia coli O157:H7) (UniProt P09385+P09386); assay: E. coli 0.157:H7 Shiga Toxin SOP - stx2 screening assay; assay type: functional; design: scale not given: direction of the effect not stated beside the values; conditions: 30 µM

Structure (SMILES) | Percent Effect [1] [%] | Percent Effect [2] [%]
Cc1nnc(C(C)NCC2(c3ccc(Cl)cc3)CCCC2)o1 (stereo unspecified) | 4.47 | 3.13
O=c1nc(SCc2cccnc2)c2c(n1CCO)CCC2 | -12 | 13.4
CN(Cc1ccon1)C(=O)C1CC(=O)N(Cc2ccncc2)C1 (stereo unspecified) | 5.91 | 6.22
CNC(=O)CCCNCc1c(C(C)C)nn(C)c1N(C)C | 1.04 | 3.71
Cc1nc(CN2CCC3(CCN(c4ncc(F)cn4)C3)C2=O)cs1 (stereo unspecified) | 7.33 | -9.92
Cc1noc([C@@]23CCO[C@@H]2CCN(C(=O)c2sccc2C)C3)n1 | -0.466 | -3.55
N#Cc1ccc(CN2CCN(C(=O)c3cc(C4CC4)[nH]n3)CC2)cc1 | -2.71 | -17.1
Cc1ccc(NC(=O)N2C[C@H]3CC[C@@H]2CN(Cc2cscn2)C3)cc1 | -2.57 | 8.71
NC(=O)C1CCN(C(=O)NCc2ccccc2Cn2cncn2)CC1 | 2.04 | 1.76
COc1cc(C(=O)N(C2CC2)C2CC(=O)NC2=O)ccc1C (stereo unspecified) | -3.91 | 3.11
Cc1nc(C2CCCN(C(=O)c3cccc4c3OCO4)C2)no1 (stereo unspecified) | 5.25 | -12.6
Cc1cnn(CCC(=O)N2CCOC(c3nc(C(C)(C)C)n[nH]3)C2)c1 (stereo unspecified) | -1.81 | -26.2
CC(=O)Nc1nc(C2CCN(C(C)=O)CC2)cs1 | -1.69 | -0.268
COc1cccc(-c2nc(CNCCn3cccn3)cs2)c1 | -2.68 | -60.9
Cc1nn(C)c(N(C)C)c1CNC1CCOc2c(F)cccc21 (stereo unspecified) | -0.433 | 30.8
CCc1nc(CC(=O)N2CCOCC2c2ncon2)cs1 (stereo unspecified) | 1.11 | 11.7
Cc1nc(NC(=O)CN2CCc3c(nc(C(C)C)n3C)C2)sc1C | -4.32 | 5.46
CC(C)c1nnc2n1CCN(CC(=O)Nc1sccc1C#N)C2 | 8.51 | 16.9
Cc1cnn(CC2CCCCN2C(=O)c2ccc3nnc(C)n3c2)c1 (stereo unspecified) | 10.3 | 21.9
O=C(CCCc1ncc(-c2ccccc2)o1)N1CCN(CCO)CC1 | -1.6 | -44.5
CCc1ncncc1C(=O)N1CCCN(Cc2ccc(C)cc2)CC1 | 7.33 | 16.1
Cc1nc(CNC(C)c2ccc(OCC(=O)NC3CC3)cc2)cs1 (stereo unspecified) | 2.43 | -66.5

Structure (SMILES) | Percent Effect [1] [%] | Percent Effect [2] [%]
CN(C)CCN1CCC2(CCN(C(=O)c3ccc(F)cc3)CC2)C1=O | 2.84 | -5.38
COc1ccc(Cl)cc1C(=O)N1CCCC(n2nc(C)nc2C)C1 (stereo unspecified) | -5.94 | 7.05
CN(C)C(=O)N[C@@H]1CN(Cc2ccc3c(c2)OCO3)[C@@H]2CCCO[C@@H]21 | -0.291 | -7.65
O=C(C1=CCCC1)N1CCC[C@]2(C[C@@H](Oc3ncccc3F)CO2)C1 | 0.0684 | 7.81
Cn1ccnc1N1CCN(C(=O)Cc2ccc(F)cc2)CC1 | 3.25 | -73
CC(C)N(C)Cc1cn2c(n1)CN(Cc1ccsc1)CC2 | 1.89 | -40.8
NC(=O)Nc1cccc(Oc2ccccn2)c1 | -2.58 | -11.9
CCS(=O)(=O)c1ccccc1N1CCC(NC(C)=O)CC1 | -0.991 | 11.9
Cc1nc(CCCNC(=O)C2CC(=O)N(C3CC3)C2)sc1C (stereo unspecified) | 3.67 | -28.3
O=C(c1cccnc1)N1CC[C@H](OCC2CC2)[C@@H]1Cc1cccnc1 | 3.76 | -13.7
Cc1ccc(CN2CCn3c(C(=O)N(C)C)cnc3C2)s1 | 5.69 | -13.3
Cc1cnn(CC2CCCN2C(=O)CCc2c(C)noc2Cl)c1 (stereo unspecified) | 2.73 | -4.86
O=C(CCc1ccccc1)NCC1CCN(Cc2ccsc2)CC1 | -3.19 | -9.05
Cc1ncsc1C(=O)NC1CCN(Cc2cccnc2)CC1 | -7.07 | -58.8
Cc1cc(C)n(CC2CN(Cc3nnsc3Cl)CCO2)n1 (stereo unspecified) | -1.81 | 31.3
O=C(NC1CC1)[C@H]1C[C@H]2OCC[C@H]2N(CC2CC2)C1 | 3.52 | -19.5
COc1ccccc1OCC(=O)NS(=O)(=O)c1ccc(Br)s1 | 2.43 | -0.0881
O=C(CN1CCC(c2cccc(F)c2)C1)NCc1ccco1 (stereo unspecified) | -0.144 | -21.6
O=C(c1ccsc1)N1CCc2c(COCc3ccncc3)cncc2C1 | -1.03 | -68.5
Cc1ccc(F)c(-n2nnc(C(=O)O)c2-c2ccncc2)c1 | 6.35 | -7.89
Cn1ccnc1COc1ccc(CN2CCN(CCO)CC2)cc1 | -5.49 | -50.7
